Hit rate of the full screen: of about 100,000 compounds, about 4,200 (4.2%) were called active.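 How the source made its calls: active means single-dose well whose peak fluorescence ratio is a statistical outlier from its plate by either plate-standardised score or position-corrected B-score; inactive means the rest.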 This excerpt belongs to a sample that is enriched for actives.
The molecules below were run against Voltage-dependent T-type calcium channel subunit alpha-1H (Homo sapiens) (UniProt O95180) (assay: Cav3.2 calcium influx blockers – cell-based, Fluo-4 calcium fluorescence, FDSS, MLSMR library, primary screen (AID 449739)). Details: Cav3.2-expressing cells, at 10 µM, hits give low values.
Chain of Voltage-dependent T-type calcium channel subunit alpha-1H (Homo sapiens) (O95180 whole entry, looked up): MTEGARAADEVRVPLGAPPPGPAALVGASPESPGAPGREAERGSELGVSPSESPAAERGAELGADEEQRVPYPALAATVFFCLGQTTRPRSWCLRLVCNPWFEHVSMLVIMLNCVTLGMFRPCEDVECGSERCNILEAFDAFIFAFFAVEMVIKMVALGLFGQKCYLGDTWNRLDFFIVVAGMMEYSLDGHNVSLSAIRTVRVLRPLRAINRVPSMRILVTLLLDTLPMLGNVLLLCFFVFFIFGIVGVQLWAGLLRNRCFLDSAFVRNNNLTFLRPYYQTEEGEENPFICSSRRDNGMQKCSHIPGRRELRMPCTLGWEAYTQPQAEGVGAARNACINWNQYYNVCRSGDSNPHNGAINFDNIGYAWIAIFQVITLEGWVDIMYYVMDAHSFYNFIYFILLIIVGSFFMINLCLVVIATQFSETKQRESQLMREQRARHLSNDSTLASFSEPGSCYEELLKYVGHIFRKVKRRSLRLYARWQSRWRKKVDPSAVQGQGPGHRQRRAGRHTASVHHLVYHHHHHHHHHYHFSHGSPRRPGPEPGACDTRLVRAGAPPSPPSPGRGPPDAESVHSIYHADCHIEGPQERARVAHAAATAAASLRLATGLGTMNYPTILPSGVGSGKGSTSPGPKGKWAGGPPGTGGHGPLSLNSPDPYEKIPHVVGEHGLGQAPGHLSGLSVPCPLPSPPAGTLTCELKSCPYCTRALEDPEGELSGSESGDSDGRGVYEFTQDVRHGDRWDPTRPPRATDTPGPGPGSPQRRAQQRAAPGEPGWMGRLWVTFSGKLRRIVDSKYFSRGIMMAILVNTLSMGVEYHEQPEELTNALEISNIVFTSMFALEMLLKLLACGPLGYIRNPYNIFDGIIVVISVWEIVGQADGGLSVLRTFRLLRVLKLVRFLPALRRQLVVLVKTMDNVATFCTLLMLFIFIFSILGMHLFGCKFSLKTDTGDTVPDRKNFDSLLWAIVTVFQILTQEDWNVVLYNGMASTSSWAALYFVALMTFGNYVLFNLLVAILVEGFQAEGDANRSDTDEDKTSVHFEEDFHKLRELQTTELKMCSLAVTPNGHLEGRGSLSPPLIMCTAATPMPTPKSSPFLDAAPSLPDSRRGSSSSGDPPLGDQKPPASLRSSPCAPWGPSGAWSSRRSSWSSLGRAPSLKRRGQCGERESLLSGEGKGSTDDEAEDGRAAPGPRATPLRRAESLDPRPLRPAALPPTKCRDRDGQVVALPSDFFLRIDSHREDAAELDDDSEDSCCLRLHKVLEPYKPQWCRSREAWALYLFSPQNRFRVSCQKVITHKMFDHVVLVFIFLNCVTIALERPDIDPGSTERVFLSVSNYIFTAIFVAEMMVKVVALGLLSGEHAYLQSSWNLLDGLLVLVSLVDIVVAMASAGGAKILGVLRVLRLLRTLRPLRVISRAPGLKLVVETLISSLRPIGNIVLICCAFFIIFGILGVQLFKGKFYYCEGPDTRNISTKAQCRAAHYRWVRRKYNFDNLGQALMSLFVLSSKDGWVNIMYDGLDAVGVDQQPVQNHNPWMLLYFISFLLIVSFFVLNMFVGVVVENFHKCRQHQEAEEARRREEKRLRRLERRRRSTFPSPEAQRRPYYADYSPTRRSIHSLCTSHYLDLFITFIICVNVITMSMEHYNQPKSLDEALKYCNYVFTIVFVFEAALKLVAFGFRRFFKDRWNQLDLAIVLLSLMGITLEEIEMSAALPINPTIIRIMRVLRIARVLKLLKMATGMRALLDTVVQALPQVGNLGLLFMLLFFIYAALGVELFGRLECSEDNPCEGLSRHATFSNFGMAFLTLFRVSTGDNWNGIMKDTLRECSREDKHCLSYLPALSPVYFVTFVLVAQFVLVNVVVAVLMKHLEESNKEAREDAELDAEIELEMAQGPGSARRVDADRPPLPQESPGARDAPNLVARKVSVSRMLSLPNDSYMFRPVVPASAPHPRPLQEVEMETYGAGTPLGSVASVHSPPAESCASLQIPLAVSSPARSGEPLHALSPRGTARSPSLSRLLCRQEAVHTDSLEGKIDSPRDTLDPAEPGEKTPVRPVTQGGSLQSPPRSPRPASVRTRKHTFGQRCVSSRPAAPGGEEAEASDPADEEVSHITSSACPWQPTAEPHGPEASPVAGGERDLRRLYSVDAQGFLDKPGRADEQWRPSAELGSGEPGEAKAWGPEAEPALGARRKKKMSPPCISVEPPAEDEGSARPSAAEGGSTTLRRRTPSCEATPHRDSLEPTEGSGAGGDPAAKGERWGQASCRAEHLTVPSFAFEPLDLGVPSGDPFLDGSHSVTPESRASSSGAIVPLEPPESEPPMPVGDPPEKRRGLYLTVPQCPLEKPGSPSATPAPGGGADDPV

B-score, active:
Cc1cccc(C)c1NC(=O)CSc1nnc(-c2ccccc2)n1Cc1ccc2c(c1)OCO2 -6.18
c1ccc2c(CSCc3nc4ccccc4[nH]3)cccc2c1 -7.7
COc1ccccc1N(C(=O)Cn1nnc2ccccc21)C(C(=O)NCc1ccco1)c1ccc(C)o1 (stereo not given) -6.1
Cc1ccc2c(c1)N(CC(=O)N(Cc1ccccn1)Cc1ccco1)C(=O)C(C(C)C)O2 (stereo not given) -6.96
c1ccc(Nc2n[nH]nc2-c2ccccc2)cc1 -7.14
Cc1cccc(S(=O)(=O)CC(=O)Nc2nc(-c3ccccc3)cs2)c1 -8.29
O=C(CC1N=C2c3ccccc3N=C(SCc3ccccc3Cl)N2C1=O)NCc1ccco1 (stereo not given) -4.98
CCCCOC(=O)Cn1c(=O)n(CC(=O)OCCCC)c2cc(C)ccc21 -8.75
COc1ccc(CCNC(=O)C2CCCN(Cc3nc(-c4cccc(Cl)c4)oc3C)C2)cc1OC (stereo not given) -3.48
CCN(CC)S(=O)(=O)c1ccc(NC(=O)CN(c2cccc(F)c2)S(C)(=O)=O)cc1 -6.56
Cc1cccc(OCc2nnc(SCn3nnc4ccccc4c3=O)o2)c1 -6.05
O=c1c2ccccc2nc(N/N=C/c2ccccc2)n1O -5.17
N=c1c2c(-c3ccccc3)c(-c3ccccc3)n(Cc3ccccc3)c2ncn1CCCO -7.3
N=c1n(Cc2ccc(Cl)cc2)c2ccccc2n1CC(O)c1ccco1 (stereo not given) -3.51

B-score, inactive:
Cc1ccc(-c2csc(N(Cc3ccco3)C(=O)c3cccs3)n2)cc1 -1.85
O=C(c1cc2sccc2n1Cc1ccc(F)cc1)N1CCc2ccccc21 -3.42
CC1CCN(CC(=O)c2c[nH]c3ccccc23)CC1 -0.109
CCn1cc(C(=O)NCc2ccc3c(c2)OCO3)c2cc(OC)c(OC)cc2c1=O 0.417
CSc1ccc(S(=O)(=O)NCc2ccc(Cl)cc2)cc1 -1.35
CCC1(CC)C(=O)C2=C3C1[C@H](C(=O)OC)C=C(C(=O)OC)C[C@H]3[C@H]1C(=O)N(Cc3ccccc3)C(=O)[C@H]1[C@H]2C (stereo not given in full) 0.691
CCc1nnc(NC(=O)CSc2nnc(Cc3ccccc3)n2-c2ccc(OC)cc2)s1 -1.29
C[C@H](NC(=O)c1nc[nH]c1C(=O)N[C@@H](C)C(=O)OC(C)(C)C)C(=O)OC(C)(C)C 0.275
COc1ccc(COCCN2CCN(S(=O)(=O)c3ccccc3)CCC2=O)cc1 -0.361
COC(=O)c1nc(NC(=O)c2ccc(Cl)cc2)n[nH]1 1.01
COc1ccc(-c2nc(CS(=O)CC(=O)N3CCc4ccccc4C3)c(C)o2)cc1 (stereo not given) 0.115
CCCCN1C(N)=NC[C@@H]1CC1CCCCC1 0.078
Clc1ccc(-c2nnc(-c3ccccc3)nc2N2CCSCC2)cc1 -2.83
COc1cc([C@H](Cc2ccccc2)NC(C)=O)oc(=O)c1 -0.786
CCCNC(=S)NC1CC2CCCC(C1)N2CC(C)C (stereo not given) 1.82
COC(=O)c1cccc(NC(=O)CSc2nc(C)cc(=O)[nH]2)c1 0.842
Cc1sc(NC(=S)NC(=O)c2cccs2)nc1-c1ccc(CC(C)C)cc1 -0.0675
CCOc1ccc(OCC)c(-c2c(=O)n(OCc3ccc(Cl)cc3)c3ccccc3[n+]2[O-])c1 -1.31
C=CCC1(C(=O)N(C)Cc2ccccc2)CCN(C(=O)OC(C)(C)C)CC1 -0.119
Cc1cc2nnc(SCC(=O)N3CCN(c4ccccc4)CC3)n2c(N)n1 0.355
CCN(CC)CCN1C(=O)C(=O)/C(=C(/O)c2cnn(-c3ccccc3)c2C)C1c1cccs1 (stereo not given) 0.414
C=CCOC(=O)C1=C[C@@H](c2ccccc2)C[C@@H](OCc2ccc(CO)cc2)O1 -1.02
O=C(CSc1nnc(-c2cccnc2)n1CCc1ccccc1)NCc1ccccc1 0.107
COc1ccc(CC(=O)Nc2sc(Cc3ccccc3)c(C)c2C(N)=O)cc1 -0.493
CCOc1c2ccc(C(=O)NCc3ccc4c(c3)OCO4)cc2nn1C 0.329
CC(Cc1cccs1)NC(=O)NC1CCCCC1 (stereo not given) -2.2
Cn1c(=N)n(CC(O)c2ccccc2)c2ccccc21 (stereo not given) 0.141
CCn1c(=O)cc(OCC(=O)NCCCN2CCN(c3cccc(Cl)c3)CC2)c2ccccc21 0.375
CS(=O)(=O)n1nc(-c2ccccc2)nc1NCc1ccco1 0.406
Cc1nn(C)cc1C(=O)NNC(=S)Nc1ccc(Cl)cc1 -0.0884
COCCN1C(=O)N[C@@H](CCc2ccccc2)[C@H](C(C)=O)[C@H]1C 0.713
COc1cc(C(=O)N2CCN(C/C=C/c3ccccc3)CC2)cc(OC)c1C -0.741
CC1=C(C)C(=O)OC(C(C)C2CCC3C4CC=C5CC(OC6OC(COC7OC(CO)C(O)C(O)C7O)C(O)C(O)C6O)CC(O)C5(C)C4CCC23C)C1 (stereo not given) -0.348
COc1ccc(C[C@H]2CN3C(=NC[C@H]3C)N2CCNC(=O)CCC2CCCCC2)cc1 -0.267
CC(C)n1cnc2c(Nc3cccc(Cl)c3)nc(N(CCO)CCCO)nc21 -0.405
Cc1ccccc1OCC(=O)NCC(=O)OCC(=O)c1ccc2ccccc2c1 -0.0134
Cc1occc1C(=O)NNC(=S)NCC(C)C -0.334
CCOC(=O)c1ccc(NC(=O)c2nc[nH]c2C(=O)N[C@@H](CCCCNC(=O)OC(C)(C)C)C(=O)OC(C)(C)C)cc1 -0.307
O=C(O)/C=C/C(=O)Nc1ccc(F)cc1F 0.769
O=c1c(-c2ccccc2)coc2cc(O)ccc12 1.09
O=C(CSCc1ccccc1Cl)NNC(=O)c1ccccc1 -0.234
COCCNC(=O)CN(C(=O)CCC(=O)Nc1cc(C)on1)c1ccc(C)cc1C 0.162
CC(NC(=O)Nc1ccccc1)C(c1cccs1)N1CCN(c2ccccc2)CC1 (stereo not given) -0.634
O=C(CN1CCN(c2ccccn2)CC1)NC1CCCCC1 0.646
O=C(CN1CCN(c2ncc(C(F)(F)F)cc2Cl)CC1)Nc1ccc2c(c1)OCO2 -1.4
O=C(NC1(C(F)(F)F)N=C2SCCN2C1=O)c1ccco1 (stereo not given) 0.645

Source: PubChem BioAssay AID449739 (Vanderbilt High Throughput Screening Facility, 2010)
